We go through eight compounds from PubChem BioAssay (Tox21).

Experiment [1] in a line: A CellTox Green Cytotoxicity Assay to monitor cytotoxicity in HepG2 cells - 0 hour (AID 1224882). Further: nearly all actives have a fitted effect of over 35% in size. A digest of the protocol:
(§1)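 Real-time, homogeneous cytotoxicity readout: dead-cell DNA staining by CellTox Green in HepG2 monolayers, fluorescence measured at timed intervals up to 40 h of continuous compound exposure.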

A short description of experiment [2]: A CellTox Green Cytotoxicity Assay to monitor cytotoxicity in HepG2 cells - 32 hour (AID 1224883). Further: nearly all actives have a fitted effect of over 50% in size. Further: potency means the concentration at half of the fitted maximal effect. The method in brief: as §1
Experiment [3] can be described thus: A CellTox Green Cytotoxicity Assay to monitor cytotoxicity in HEK293 cells - 8 hour (AID 1224884). Further: nearly all actives have a fitted effect of over 35% in size. The method in brief:
(§2)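 Cytotoxicity was tracked continuously in HEK293 cells by a DNA-binding dye excluded from viable cells. Compounds were transferred in DMSO 5 h after seeding; fluorescence was recorded at intervals up to 40 h.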

Experiment [4] in a line: qHTS RealTime-Glo MT Cell Viability Assay in HepG2 cells - 16 hour (AID 1224885). Further: nearly all actives have a fitted effect of over 50% in size. The method in brief:
(§3)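 Tox21 10K library screened in qHTS format on HepG2 cells carrying RealTime-Glo reagents. Compounds were added after a 5 h preincubation, and the luminescent signal from continuous culture was measured repeatedly during 40 h treatment.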

The nature of experiment [5]: qHTS RealTime-Glo MT Cell Viability Assay in HEK293 cells - 24 hour (AID 1224886). Further: nearly all actives have a fitted effect of over 50% in size. Further: potency means the concentration at half of the fitted maximal effect. A digest of the protocol: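 Luminescence generated by NanoLuc from substrate produced by living HEK293 cells served as the viability signal. Each value reflects the reading at its stated time point during continuous 40 h compound exposure at 37 C.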
In general terms: qHTS replaces the single test concentration by a dilution series.

Experiment [6] can be described thus: qHTS RealTime-Glo MT Cell Viability Assay in HEK293 cells - 8 hour (AID 1224887). Further: nearly all actives have a fitted effect of over 50% in size. Further: potency means the concentration at half of the fitted maximal effect. A digest of the protocol:
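Nonlytic bioluminescent viability monitoring. HEK293 at 600 cells/well with reagent; 5 h settle; compound transfer by pintool; plates held at 37 C and read at set time points.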

The nature of experiment [7]: A CellTox Green Cytotoxicity Assay to monitor cytotoxicity in HEK293 cells - 16 hour (AID 1224888). Further: nearly all actives have a fitted effect of over 35% in size. A digest of the protocol: as §2
Experiment [8] can be described thus: qHTS RealTime-Glo MT Cell Viability Assay in HepG2 cells - 0 hour (AID 1224889). Further: nearly all actives have a fitted effect of over 50% in size. A digest of the protocol: as §3
A short description of experiment [9]: A CellTox Green Cytotoxicity Assay to monitor cytotoxicity in HepG2 cells - 8 hour (AID 1224890). Further: nearly all actives have a fitted effect of over 45% in size. The method in brief:
as §1

Experiment [10] is described as follows: qHTS assay to identify small molecule antagonists of the estrogen receptor alpha (ER-alpha) signaling pathway using the BG1 cell line in the presence of 0.1 nM 17-beta-estradiol - cell viability counter screen (AID 1259241). Further: nearly all actives have a fitted effect of over 40% in size. A digest of the protocol:
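In this screen, hormone-deprived VM7Luc4E2 cells were seeded at 4,000 per well, dosed with compound and 0.1 nM estradiol final, and incubated 22 hr at 37C and 5% CO2; fluorogenic live-cell protease signal reported viability.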

Experiment [11] in a line: qHTS assay to identify small molecule antagonists of the androgen receptor (AR) signaling pathway using the MDA cell line in the presence of 0.5 nM R1881 - cell viability counter screen (AID 1259242). Further: nearly all actives have a fitted effect of over 45% in size. A digest of the protocol:
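Cytotoxicity toward MDA-kb2 cells is measured by CellTiter-Fluor live-cell protease fluorescence after 16 hr compound exposure at 37C in the presence of 0.5 nM R1881 stimulator.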

The nature of experiment [12]: qHTS assay to identify small molecule HDAC inhibitors (AID 1259364). Further: top concentration of the series differs between compounds; nearly all actives have a fitted effect of over 45% in size. A digest of the protocol:
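Homogeneous cell-based luminescent assay of endogenous class I/II HDAC activity; HCT-116 cells, 2 h compound exposure, 30 min HDAC-Glo development at RT.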

A short description of experiment [13]: qHTS assay to identify small molecule HDAC inhibitors - cell viability counter screen (AID 1259365). A digest of the protocol:
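Measured quantity is CellTiter-Glo luminescence from wild-type HCT-116 cells after compound incubation of 2hr at 37C, 5% CO2; reagent developed 30min at room temperature.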

The nature of experiment [14]: qHTS assay to identify small molecule agonists of the sonic hedgehog signaling (Shh) pathway - cell viability counter screen (AID 1259366). Further: nearly all actives have a fitted effect of over 50% in size. The method in brief: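 In quantitative high-throughput format, 3T3 Gli1-Luc cells were exposed to compounds for 24hr and multiplexed for viability using CellTiter-Fluor, incubated 1hr at 37C before the fluorescence read.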
Experiment [15] in a line: qHTS assay to identify small molecule agonists of the sonic hedgehog signaling (Shh) pathway (AID 1259368; calls by dose curve;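 further: NIH/3T3-derived 3T3Gli1-Luc cells carrying a stable Gli1-driven firefly luciferase reporter; series mostly up to about 92 µM; nearly all actives have a fitted effect of over 15% in size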). A digest of the protocol: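 Steps: seed 3T3 Gli1-Luc cells, incubate 4 hr at 37 C, pin-transfer compounds in DMSO alongside a positive control, incubate 24 hr, add luciferase detection reagent, wait 30 min at room temperature, read luminescence.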
A short description of experiment [16]: qHTS assay to identify small molecule antagonists of the sonic hedgehog signaling (Shh) pathway - cell viability counter screen (AID 1259367). Further: nearly all actives have a fitted effect of over 55% in size. Further: potency means the concentration at half of the fitted maximal effect. A digest of the protocol:
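Cells: 3T3 Gli1-Luc, 2,000/well, 4 hr pre-incubation. Compounds in DMSO, then conditioned medium. Incubation 24 hr, 37C, 5% CO2. CellTiter-Fluor at 23 hr, 1 hr, fluorescence.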

The nature of experiment [17]: qHTS assay to identify small molecule antagonists of the sonic hedgehog signaling (Shh) pathway (AID 1259369; calls by dose curve; further: nearly all actives have a fitted effect of over 45% in size; further: potency means the concentration at half of the fitted maximal effect). A digest of the protocol: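 Inhibition of Shh signalling is measured as reduced Gli1-response-element firefly luciferase output in an NIH/3T3-derived stable reporter clone stimulated with conditioned medium for 24hr.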
In experiment [18] the target is Estrogen receptor (Homo sapiens) (UniProt P03372). In words: qHTS assay to identify small molecule antagonists of the estrogen receptor alpha (ER-alpha) signaling pathway using the BG1 cell line in the presence of 0.1 nM 17-beta-estradiol (AID 1259244). Further: nearly all actives have a fitted effect of over 50% in size. A digest of the protocol: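 After 5 days in hormone-depleted medium (charcoal-stripped serum, no phenol red), VM7Luc4E2 cells were seeded, incubated 24 h, then co-treated with compound and 0.1 nM (final) estradiol for 22 h before luminescence detection.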
Chain of Estrogen receptor (Homo sapiens) (P03372 whole entry, looked up): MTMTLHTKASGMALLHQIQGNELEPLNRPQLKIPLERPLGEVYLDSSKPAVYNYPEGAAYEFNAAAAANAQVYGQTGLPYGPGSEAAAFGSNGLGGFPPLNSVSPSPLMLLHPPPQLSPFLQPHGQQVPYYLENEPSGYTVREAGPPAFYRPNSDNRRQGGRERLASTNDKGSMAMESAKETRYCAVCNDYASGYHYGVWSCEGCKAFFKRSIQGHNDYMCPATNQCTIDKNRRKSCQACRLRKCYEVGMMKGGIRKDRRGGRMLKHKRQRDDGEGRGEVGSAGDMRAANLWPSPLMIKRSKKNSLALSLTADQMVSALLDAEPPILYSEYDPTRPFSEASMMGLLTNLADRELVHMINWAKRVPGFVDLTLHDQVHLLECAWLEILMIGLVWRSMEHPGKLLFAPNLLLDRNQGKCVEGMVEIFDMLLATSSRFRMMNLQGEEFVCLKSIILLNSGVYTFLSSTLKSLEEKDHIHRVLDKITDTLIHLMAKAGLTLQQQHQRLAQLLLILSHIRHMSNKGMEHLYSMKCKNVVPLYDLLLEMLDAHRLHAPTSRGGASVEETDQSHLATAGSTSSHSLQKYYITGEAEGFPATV

Results filed as inconclusive are left out. Some structures have more than one record in an assay (separate samples or runs), and their calls can disagree. Activity calls are given as the source filed them. Unless noted, the call rests on the fitted dose curve; in most records, active means well fitted curve in the direction sought with a large enough effect in the repeat runs; inconclusive means weak or mixed curves; inactive means no such curve, though single readings can be large; an effect the other way counts as inactive or inconclusive.

In the case of `COC(=O)NCCC[Si](OC)(OC)OC`, the Potency entry in experiment [1], in experiment [2], in experiment [3], in experiment [4], in experiment [5] and in [6] was “inactive” each time. Besides, the Potency result in [7], in [8], in [9], in experiment [10], in experiment [11] and in [12] was “inactive” in each case. Also, the Potency entry in experiment [13], in experiment [14] and in experiment [15] was “inactive” throughout.

For `CC1CCCNC1` (centres undefined), the Potency entry in [1], in experiment [2], in [3], in experiment [4], in [5] and in [6] was “inactive” each time. Besides, the Potency entry in experiment [7], in [8], in experiment [9], in experiment [10], in experiment [11] and in experiment [12] was “inactive” throughout. Also, the Potency result in [13] and in [15] was “inactive” throughout. Also, the values for the Potency in experiment [16] and in experiment [17] were 42.4 µM (active) and 26.7 µM (active), respectively.

On to `Clc1ccc(C(c2ccccc2Cl)C(Cl)Cl)cc1` (centres undefined), for which the Potency result in experiment [1], in experiment [2], in experiment [3], in experiment [4], in [6] and in experiment [7] was “inactive” each time. For the same compound, the Potency result in [8], in experiment [9], in [10], in [11], in experiment [12] and in experiment [13] was “inactive” throughout. In addition, the Potency entry in [15] and in experiment [17] was “inactive” in each case. For the same compound, in [5], the Potency was 38.9 µM (active) and inactive.

As to `CC(=O)Nc1ccc(O)cc1`, the Potency result in [1], in experiment [2], in experiment [3], in experiment [4], in experiment [5] and in [6] was “inactive” each time. Besides, the Potency result in experiment [7], in experiment [8], in experiment [9], in experiment [10], in experiment [11] and in [14] was “inactive” throughout. Moreover, the Potency result in [16], in [15] and in experiment [17] was “inactive” throughout.

In the case of `CCCCNc1c(C(=O)OCC)c(C)nc2c1cnn2CC`, the Potency entry in [1], in experiment [2], in experiment [3], in [4], in experiment [7] and in [8] was “inactive” throughout. Further, the Potency result in experiment [9], in experiment [10], in experiment [18], in experiment [12], in [13] and in experiment [14] was “inactive” in each case. The Potency result in [16] and in experiment [15] was “inactive” each time. Moreover, the Potency in experiment [5] is 12 µM (active); in [6] it was 13.4 µM (active); in experiment [17], 0.0422 µM (active).

Turning to `CN(C)CCN1CCOCC1`, the Potency entry in experiment [1], in [2], in experiment [3], in [4], in [5] and in experiment [6] was “inactive” throughout. Moreover, the Potency result in [7], in experiment [8], in experiment [9], in experiment [10], in [18] and in experiment [12] was “inactive” throughout. The Potency entry in [13], in experiment [16], in experiment [15] and in experiment [17] was “inactive” each time.

For the compound `CN1[C@@H]2CC[C@H]1CC(OC(=O)C(CO)c1ccccc1)C2` (some centres undefined), the Potency result in experiment [1], in experiment [2], in [3], in experiment [4], in experiment [5] and in experiment [6] was “inactive” in each case. The Potency entry in experiment [7], in experiment [8], in [9], in [10], in experiment [11] and in experiment [12] was “inactive” throughout. For the same compound, the Potency result in experiment [13], in experiment [14] and in experiment [16] was “inactive” each time.

For `CC1CCCCN1CCCOC(=O)c1ccc(OC2CCCCC2)cc1` (centres undefined), the Potency entry in experiment [1], in experiment [3], in experiment [4], in experiment [7], in [8] and in experiment [9] was “inactive” each time. The Potency entry in experiment [10], in experiment [12], in [13], in experiment [14], in [16] and in [15] was “inactive” in each case. The Potency is 26.8 µM (active) in experiment [2], 16.9 µM (active) in experiment [5] and 10.7 µM (active) in [6].
